Sampled rows, rich in hits. Any-hit rate of the full collection: about 31%.
CYP2C9 inhib: inhibitors of human CYP2C9; inhibition, % at 5 µM; CYP2C9 Supersomes, luciferin-H conversion, luminescence; 96,000 compounds, 20% hits; P11712;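 active means blocking of liver enzyme CYP2C9 beyond about 50% at 5 µM, limit read from the data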
CYP2C19 act: cytochrome P450 2C19 (human) activation; recombinant CYP2C19, luciferin-H EGE luminescence; hits give high values; 0 = fully inhibited enzyme, 1 = untreated enzyme; activation factor at 5 µM; 96,000 tested, under 10 active;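 active means activation factor of at least 2 at 5 µM in the primary screen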;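 further: 0 = wells with 2.5 mM tranylcypromine and 1 = vehicle-only wells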
Target sequence (P33261 whole entry, looked up): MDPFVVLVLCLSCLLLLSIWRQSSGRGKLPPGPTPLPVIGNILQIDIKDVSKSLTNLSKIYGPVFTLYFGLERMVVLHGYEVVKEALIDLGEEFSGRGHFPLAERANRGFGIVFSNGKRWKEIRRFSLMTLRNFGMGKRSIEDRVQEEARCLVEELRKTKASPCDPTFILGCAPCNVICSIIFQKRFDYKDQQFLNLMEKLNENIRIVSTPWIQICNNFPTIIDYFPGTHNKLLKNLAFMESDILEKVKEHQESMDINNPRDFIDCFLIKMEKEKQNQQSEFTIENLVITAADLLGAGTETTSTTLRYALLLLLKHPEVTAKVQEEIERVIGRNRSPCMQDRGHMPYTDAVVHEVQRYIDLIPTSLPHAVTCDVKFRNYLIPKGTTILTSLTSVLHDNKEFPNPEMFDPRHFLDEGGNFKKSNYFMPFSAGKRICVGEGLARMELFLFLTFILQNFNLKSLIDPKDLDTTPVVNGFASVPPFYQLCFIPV
CYP2C9 act: increases human cytochrome P450 2C9 activity. P11712. recombinant CYP2C9, luciferin-H conversion, luminescence; hits give high values; factor 1 = untreated enzyme, 0 = blocked. activation factor at 5 µM. 96,000 compounds, 1.4% hits. AID 1024;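 active means activation factor of 2 or more for CYP2C9 at a 5 µM dose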;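 further: 0 = sulfaphenazole-blocked wells and 1 = vehicle-only wells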
PLAP act: activates human placental alkaline phosphatase. P05187. purified PLAP enzyme, luminescent substrate read-out; hits give high values. activation fold at 20 µM. 96,000 compounds, 1.2% hits. AID 696; in the data active means activation fold above about 2
CYP2C19 inh: human CYP2C19 inhibition. CYP2C19 Supersomes, luciferin-H EGE luminescence, 30 min. P33261. 96,000 compounds, 21% hits. inhibition, % at 5 µM. AID 778;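 active means CYP2C19 inhibition above a set limit at 5 µM in the primary screen, cut at about 50% in these data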;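 further: plate controls were negative control wells for no effect and 2.5 mM tranylcypromine positive control for full effect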
* hit, by the source's call; . = no result shown.

SMILES | CYP2C9 inhib | CYP2C19 act | CYP2C9 act | PLAP act | CYP2C19 inh
Cn1nc([N+](=O)[O-])nc1N1CCN(c2ccc(F)cc2)CC1 | 7 | 1 | 0.9 | 0.8 | 2
Cc1ccsc1/C=N/NC(=O)CSCc1ccc(Cl)cc1 | 22 | 0.5 | 0.8 | 1 | 51*
Cc1ccc(C(=O)Nc2cc(C(F)(F)F)ccc2N2CCCCC2)cc1[N+](=O)[O-] | 26 | 0.5 | 0.7 | 0.9 | 46
CC#CCCC(=O)N1C=Cc2ccccc2C1C#N (centres undefined) | 8 | 0.3 | 0.9 | 1 | 66*
Cc1ccc(NC(=O)COc2ccc3oc4c(c3c2)CCCC4)nc1 | 55* | 0.7 | 0.4 | 1 | 31
C=CCc1ccc(OCCOCCNCCCC)c(OC)c1 | -8 | 0.6 | 1.1 | 1.6 | 38
CCCCCCCN1N=C(C)C(C(=O)c2ccccc2)C1=O (centres undefined) | 94* | 0.9 | 0.1 | 1.3 | 8
Cc1cc(NC(=O)c2ocnc2C)no1 | 10 | 0.9 | 0.9 | 0.9 | 11
CCOC(=O)N1CCN(C(=O)c2ccc3c(c2)N(CC)CCS3)CC1 | 78* | 1 | 0.2 | 1.3 | 4
N=c1c(C(=O)NCc2ccco2)cc2c(=O)n3ccccc3nc2n1Cc1ccc(Cl)cc1 | 64* | 0.6 | 0.4 | 1.4 | 39
N/C(=N\OC(=O)CC1CCCCC1)c1ccccn1 | 10 | 0.8 | 0.9 | 0.9 | 24
CCOC(=O)c1cnc(SCC(=O)Nc2sc(C)c(C)c2C#N)nc1N | 62* | 0.8 | 0.4 | 1 | 18
O=C(Nc1ccc(-c2noc(CCc3ccccc3)n2)cc1)c1ccco1 | 71* | 0.6 | 0.3 | 1.1 | 41
Cc1onc(-c2ccccc2Cl)c1C(=O)N1CCN=C1SCc1cccnc1 | 94* | 0 | 0.1 | 0.9 | 97*
CCOC(=O)c1nn(-c2ccccc2C)c2nc(-c3ccc(Cl)cc3)c(C#N)c(=O)n12 | 25 | 0.8 | 0.8 | 1 | 21
COc1ccc(S(=O)(=O)Nc2ccc(Oc3ncccn3)c(Cl)c2)cc1 | 98* | 0 | 0 | 1.3 | 100*
COc1ccccc1-c1noc(-c2ccccc2C(=O)Nc2cccnc2)n1 | 14 | 0.9 | 0.9 | 0.8 | 11
COc1ccccc1Nc1ncnc2nc[nH]c12 | -10 | 1 | 1.1 | 2* | -3
O=C(CCN1CCCC1)Nc1ccccc1 | -6 | 1 | 1.1 | 0.9 | 0
CCOC(=O)c1cccc(NS(=O)(=O)c2cnc[nH]2)c1 | 74* | 0.7 | 0.3 | 1.1 | 26
Cc1nc(NCCCn2ccnc2)c2oc3ccccc3c2n1 | 96* | 0.2 | 0 | 0.9 | 85*
O=C1C2(c3ccccc3)CN(CCO)CC1(c1ccccc1)CN(CCO)C2 | -12 | 1 | 1.1 | 1.7 | 1
O=C(c1ccc2c(c1)OCCO2)C1CCN(C(=O)c2ccc(F)cc2)CC1 | 50* | 0.3 | 0.5 | 1.4 | 72*
Cc1cccc2cc(COC(=O)c3cccnc3)c(=O)[nH]c12 | 39 | 0.5 | 0.6 | 1.1 | 52*
CCOc1cc(CNc2ccccc2)cc(Br)c1OCc1ccccc1F | 54* | 0.7 | 0.5 | . | 30
SMILES | CYP2C9 inhib | CYP2C19 act | CYP2C9 act | PLAP act | CYP2C19 inh
COc1ccc(C)cc1S(=O)(=O)N(CC(=O)O)c1ccc(F)cc1 | 28 | 1 | 0.7 | 1.3 | 0
CCOC(=O)c1c(C)n(C)c2ccc(OC(C)C(=O)OC)cc12 (centres undefined) | 64* | 0.5 | 0.4 | 0.9 | 51*
COc1ccccc1NS(=O)(=O)c1ccc2c(c1)n(C)c(=O)n2C | 2 | 0.3 | 1 | 1.1 | 72*
CCn1c(O)c(C=NCc2cccs2)c(=O)n(CC)c1=S | 83* | 0.7 | 0.2 | 0.8 | 34
Cc1cc(C)cc(NS(=O)(=O)c2cnc(Cl)c(Cl)c2)c1 | 86* | 0 | 0.1 | 1.3 | 100*
CCOC(=O)CSc1snnc1-c1ccccc1 | 24 | 0.6 | 0.8 | 0.8 | 38
N#CCCN(Cc1cccnc1)C(=O)Nc1ccc(Cl)c(Cl)c1 | 64* | 0.1 | 0.4 | 1.2 | 92*
Cc1cccc(C)c1OCC(O)Cn1nnc2ccccc21 (centres undefined) | 17 | 0.4 | 0.8 | 1.1 | 59*
Cc1cc(C)c(S(=O)(=O)c2ccccc2)c(OC(=O)c2ccc(Cl)cc2Cl)n1 | -6 | 1.1 | 1.1 | 0.9 | -8
COc1ccccc1-c1n[nH]c(=S)n1-c1ccccc1 | 9 | 0.8 | 0.9 | 1 | 15
CC(C)Sc1nc(N2CCOCC2)c2c(c1C#N)CC(C)(C)N(C)C2 | 97* | 0.4 | 0 | 2* | 64*
CCN(CCCNC(=O)CN1C(=O)COc2ccccc21)c1cccc(C)c1 | 67* | 0.2 | 0.3 | 1.1 | 82*
C=CCn1c(N)c(C(=O)Nc2cccc(C)c2)c2nc3ccccc3nc21 | 17 | 1.1 | 0.8 | 1.1 | -7
COc1ccc(Cl)cc1NC(=O)CN1CCC(n2nnc3cc(F)ccc32)CC1 | 19 | 0.2 | 0.8 | 0.8 | 76*
Cc1cccc(N=C2NN=C(c3ccc4c(c3)OCCO4)CS2)c1 | 37 | 0.7 | 0.6 | 1.1 | 30
COCC(=O)Nc1c(C(=O)Nc2cccc(OC)c2)oc2ccccc12 | 64* | 0.9 | 0.4 | 1.2 | 11
CCc1cc(=O)oc2c(C)c(OCC(=O)N3CCCc4ccccc43)ccc12 | 94* | 0.3 | 0.1 | 1.6 | 66*
NC(=O)CSc1ncnc2c1cnn2Cc1ccccc1 | -16 | 1.1 | 1.2 | 1 | -12
Cn1c(=O)cc(OCCCC(=O)NCc2ccccn2)c2ccccc21 | 1 | 0.9 | 1 | 1 | 8
Cc1nn(Cc2ccccc2Cl)c2sc(C(=O)NCCCn3ccnc3)cc12 | 100* | 0.1 | 0 | 1.5 | 90*
O=C(NCc1ccccn1)c1coc(=O)c(Br)c1 | 20 | 0.9 | 0.8 | 1.3 | 14
Cc1cc(NC(=O)CSc2nc3c(c(-c4cccnc4)c2C#N)CCC3)no1 | 47 | 0.9 | 0.5 | 1.2 | 14
O=C(CSc1nnnn1Cc1ccccc1)NCCc1ccccc1 | 33 | 0.8 | 0.7 | 0.9 | 20
COc1ccc(CCNC(=O)CCSc2nc(-c3ccco3)cc(C(F)(F)F)n2)cc1OC | 91* | 0.1 | 0.1 | 0.8 | 88*
CC1C(c2ccccc2)N(C)C(c2ccccc2)CC1(O)c1ccccc1 (centres undefined) | 24 | 0.3 | 0.8 | 0.6 | 65*
CSC1=NCCN1C(=O)c1c(F)cccc1F | 10 | 0.9 | 0.9 | 0.9 | 11
